Active and inactive are the calls of the source. Rule for the calls: active = hit-call score of the fitted dose curve at least 0.9, where 1 is the maximum; inconclusive = response in the unintended direction; inactive = score below 0.9.

For this assay, the target named is human CYP1A2, CYP1A2 (gene 1544) (UniProt P05177). Kind of assay: NVS_ADME_hCYP1A2: NovaScreen (NVS) CYP450-related Enzyme Activity (ADME) Assay for human CYP1A2 (AID 2283102).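 For AC50: potency for inhibition since loss of fluorescence marks reduced CYP1A2 activity.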 The method, then: NVS_ADME_hCYP1A2 is a biochemical, single-readout assay that uses extracted gene-proteins from insect cells in a cell-free assay. Measurements were taken 0.5 hour after chemical dosing in a 96-well plate.NVS_ADME_hCYP1A2 is one of one assay component(s) measured or calculated from the NVS_ADME_hCYP1A2 assay. It is designed to make measurements of enzyme activity, a form of enzyme reporter, as detected with fluorescence intensity signals by Fluorescence technology.Data from the assay component NVS_ADME_hCYP1A2 was analyzed into 1 assay endpoint. This assay endpoint, NVS_ADME_hCYP1A2, was analyzed in the positive analysis fitting direction relative to Acetonitrile as the negative control and baseline of activity. Using a type of enzyme reporter, loss-of-signal activity can be used to understand changes in the enzymatic activity as they relate to the gene CYP1A2. Furthermore, this assay endpoint can be referred to as a primary readout, because this assay has produced multiple assay endpoints where this one serves a enzymatic activity function. To generalize the intended target to other relatable targets, this assay endpoint is annotated to the cyp intended target family, where the subfamily is xenobiotic metabolism.
Sequence of human CYP1A2, CYP1A2 (gene 1544) (P05177 whole entry, looked up): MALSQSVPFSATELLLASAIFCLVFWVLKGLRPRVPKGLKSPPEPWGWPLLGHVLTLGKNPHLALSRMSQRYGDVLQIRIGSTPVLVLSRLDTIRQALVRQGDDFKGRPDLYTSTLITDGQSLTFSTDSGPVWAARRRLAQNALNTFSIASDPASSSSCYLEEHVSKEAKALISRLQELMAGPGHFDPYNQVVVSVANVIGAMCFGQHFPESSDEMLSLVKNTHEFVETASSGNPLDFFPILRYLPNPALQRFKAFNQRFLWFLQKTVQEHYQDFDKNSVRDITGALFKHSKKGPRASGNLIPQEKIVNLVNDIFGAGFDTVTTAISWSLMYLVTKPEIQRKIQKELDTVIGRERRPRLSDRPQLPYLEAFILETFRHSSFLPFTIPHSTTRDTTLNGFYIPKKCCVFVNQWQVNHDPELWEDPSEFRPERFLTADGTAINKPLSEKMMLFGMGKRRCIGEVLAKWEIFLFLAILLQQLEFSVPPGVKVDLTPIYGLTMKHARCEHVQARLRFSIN
Binding assays used specific radioligands (tritiated, iodinated) with non-radioactive competitive displacement ligands in agonist or antagonist protocols (as indicated) and various reference compounds and inhibitors to titrate specific binding to receptors and transporters. Most enzyme assays (CYPs, kinases, phosphatases, proteases, HDACs) used recombinant protein and specific substrates (fluorescence mostly, some colorimetric and radioactive) and inhibitors, followed by a biochemical separation of substrate and product. All assays for the biochemical HTS were initially run in duplicate at a single concentration (10 uM for CYP450 assays and 25 uM for all others). […] Each assay was run with positive and negative controls, and concurrent controls on every plate. The follow-up (secondary) screen tested active chemical-pairs in concentration series, as well as a few additional assays not tested in the primary screen, some selected negative inactives, and several cases re-run in the concentration series for confirmatory purposes.
As usually defined, the AC50 is the concentration at which the activity in the assay is half-maximal. As to `COC(=O)c1ccccc1S(=O)(=O)NC(=O)Nc1nc(OC(F)F)cc(OC(F)F)n1`, the AC50 was 5430 nM (active). On to `CCCCCCC(C)OC(=O)COc1nc(F)c(Cl)c(N)c1Cl` (configuration not stated), for which the compound was called inactive.

For `COC(=O)CSc1cc(N=c2sc(=O)n3n2CCCC3)c(F)cc1Cl`, the outcome was inactive. Take `CCCCOCCOCCOCc1cc2c(cc1CCC)OCO2`: the AC50 was 1530 nM (active).

With `CCCCCOC(=O)COc1cc(N2C(=O)C3=C(CCCC3)C2=O)c(F)cc1Cl`, the AC50 was 1290 nM (active).

As for `CCOC(=O)C(C)Oc1ccc(Oc2nc3ccc(Cl)cc3o2)cc1` (configuration not stated), the call was inactive. Take `c1ccc2[nH]c(-c3cscn3)nc2c1`: the AC50 was 2470 nM (active). Still for that read-out and setting: as for `C#CCOC(=O)[C@@H](C)Oc1ccc(Oc2ncc(Cl)cc2F)cc1`, the figure is 1640 nM (active); as for `CCCN(CCC)c1c([N+](=O)[O-])cc(C(F)(F)F)c(N)c1[N+](=O)[O-]`, 6020 nM (active); as for `CSC(=O)c1cccc2nnsc12`, 653 nM (active).

Consider `CN(C)C(=O)Nc1ccc(Cl)c(Cl)c1`, for which the AC50 is 1630 nM (active). Same read-out and setting: the value for `CCCCC(CC)CN1C(=O)C2C3C=CC(C3)C2C1=O` (configuration not stated) was 5570 nM (active); that for `O=C(c1ccc(O)cc1O)c1ccc(O)cc1O` was 4040 nM (active). For `S=C(S)NCCNC(=S)S.[Mn+2].[S-]C([S-])=NCCN=C([S-])[S-].[Zn+2]`, the compound was called inactive. In the case of `N#CSCSc1nc2ccccc2s1`, the AC50 was 3440 nM (active). With `CCOC(=O)[C@H](C)Oc1ccc(Oc2nc3ccc(Cl)cc3o2)cc1`, the result was inactive. For `S=C([S-])NCCNC(=S)[S-].[Mn+2]`, the AC50 was 5500 nM (active).

The values are drawn from PubChem BioAssay (EPA / NIEHS).
